“And” between values parts separate entries of the source, which are not always exact repeats. Equal values may be shown once. Screen size: about 5,500 compounds; about 2,000 (36%) were called active. Not shown: some 18% with an inconclusive outcome. No stated cut-off is given here; in the data, active means normalized growth mostly below about 0.91 (no sharp cut-off); inconclusive means no clear call, values can overlap the other calls; inactive means mostly above about 0.92. The list shows a part of the results.
Assay: chemical genetic growth profiling, strain panel (AID 1159580);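 further: tested at 20 µM; growth read once vehicle control cultures reached saturation at 30 °C; 1 = growth at the plate median or of vehicle wells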
Conditions: S. cerevisiae deletion strains, growth OD

Measured: normalized growth

O=C(O)C1=CCCNC1
inactive: locus YAL021C, strain ccr4, stronger effect = lower value 1.02 | locus YAL026C, strain drs2, stronger effect = lower value 0.991 | locus YAL030W, strain snc1, stronger effect = lower value 0.999 | locus YBL061C, strain skt5, stronger effect = lower value 0.993 | locus YBR009C, strain hhf1, stronger effect = lower value 1.04 | locus YBR021W, strain FUR4, stronger effect = lower value 1.02 | locus YBR023C, strain chs3, stronger effect = lower value 1.01 | locus YBR171W, strain sec66, stronger effect = lower value 0.985 | locus YBR229C, strain ROT2, stronger effect = lower value 1 | locus YBR231C, strain swc5, stronger effect = lower value 0.981 | locus YBR279W, strain paf1, stronger effect = lower value 0.988 | locus YCL011C, strain gbp2, stronger effect = lower value 1.01 | locus YCL016C, strain dcc1, stronger effect = lower value 1.02 | locus YCL029C, strain bik1, stronger effect = lower value 0.974 | locus YCL061C, strain MRC1 (second series), stronger effect = lower value 1.01 | locus YCL069W, strain vba3, stronger effect = lower value 1 | locus YCR088W, strain abp1, stronger effect = lower value 0.989 | locus YDL005C, strain med2, stronger effect = lower value 0.978 | locus YDL035C, strain GPR1, stronger effect = lower value 0.99 | locus YDL040C, strain nat1, stronger effect = lower value 0.989 | locus YDL074C, strain BRE1, stronger effect = lower value 0.984 | locus YDL101C, strain DUN1, stronger effect = lower value 1.01 | locus YDL185W, strain tfp1, stronger effect = lower value 0.968 | locus YDL192W, strain arf1, stronger effect = lower value 0.973 | locus YDR001C, strain nth1, stronger effect = lower value 0.99 | locus YDR069C, strain doa4, stronger effect = lower value 0.999 | locus YDR101C, strain arx1, stronger effect = lower value 0.979 | locus YDR137W, strain rgp1, stronger effect = lower value 1.01 | locus YDR159W, strain sac3, stronger effect = lower value 0.96 | locus YDR162C, strain NBP2, stronger effect = lower value 1.04 | locus YDR195W, strain ref2 0.959 | locus YDR297W, strain sur2, stronger effect = lower value 1 | locus YDR318W, strain mcm21, stronger effect = lower value 0.995 | locus YDR334W, strain swr1, stronger effect = lower value 0.979 | locus YDR335W, strain msn5, stronger effect = lower value 0.995 | locus YDR363W, strain ESC2, stronger effect = lower value 1.01 | locus YDR388W, stronger effect = lower value 0.989 | locus YDR392W, strain spt3, stronger effect = lower value 0.941 | locus YDR502C, strain sam2, stronger effect = lower value 0.987 | locus YEL003W, strain gim4, stronger effect = lower value 0.989 | locus YEL037C, strain rad23, stronger effect = lower value 0.989 | locus YEL061C, strain CIN8 (second series), stronger effect = lower value 0.987 | locus YEL061C, strain CIN8, stronger effect = lower value 0.998 | locus YER002W, strain NOP16, stronger effect = lower value 0.91 | locus YER015W, strain faa2, stronger effect = lower value 0.984 | locus YER016W, strain bim1, stronger effect = lower value 0.995 | locus YER110C, stronger effect = lower value 0.965 | locus YER111C, strain swi4, stronger effect = lower value 0.981 | locus YER155C, strain BEM2 (second series), stronger effect = lower value 0.959 | locus YER155C, strain BEM2, stronger effect = lower value 0.985 | locus YER167W, strain BCK2, stronger effect = lower value 0.991 | locus YFR010W, strain ubp6, stronger effect = lower value 0.973 | locus YGL078C, strain dbp3, stronger effect = lower value 1.01 | locus YGL086W, strain mad1, stronger effect = lower value 0.98 | locus YGL167C, strain pmr1, stronger effect = lower value 0.99 | locus YGL173C, strain kem1, stronger effect = lower value 0.99 | locus YGL227W, strain vid30, stronger effect = lower value 0.989 | locus YGL240W, strain doc1, stronger effect = lower value 0.986 | locus YGL248W, strain PDE1, stronger effect = lower value 1.02 | locus YGL253W, strain hxk2, stronger effect = lower value 0.981 | locus YGR135W, strain pre9, stronger effect = lower value 0.997 | locus YGR229C, strain SMI1, stronger effect = lower value 1.02 | locus YGR252W, strain gcn5, stronger effect = lower value 1.15 | locus YHR013C, strain ard1, stronger effect = lower value 0.979 | locus YHR027C, strain rpn1, stronger effect = lower value 0.993 | locus YHR030C, strain SLT2, stronger effect = lower value 0.985 and 1.04 | locus YHR079C, strain IRE1 (second series), stronger effect = lower value 0.974 | locus YHR079C, strain IRE1, stronger effect = lower value 1.04 | locus YHR094C, strain hxt1, stronger effect = lower value 0.981 | locus YHR129C, strain ARP1, stronger effect = lower value 0.992 | locus YHR142W, strain chs7, stronger effect = lower value 1.02 | locus YHR200W, strain rpn10, stronger effect = lower value 0.984 | locus YIL066C, strain RNR3, stronger effect = lower value 1.01 | locus YIL073C, strain SPO22, stronger effect = lower value 0.943 | locus YIL125W, strain kgd1, stronger effect = lower value 0.987 | locus YIR030C, strain dcg1, stronger effect = lower value 0.987 | locus YJL092W, strain hpr5, stronger effect = lower value 0.991 | locus YJL095W, strain BCK1 (second series), stronger effect = lower value 1 | locus YJL095W, strain BCK1, stronger effect = lower value 1.05 | locus YJL115W, strain asf1, stronger effect = lower value 0.985 | locus YJL129C, strain trk1, stronger effect = lower value 0.99 | locus YJL134W, strain LCB3, stronger effect = lower value 0.991 | locus YJL154C, strain vps35, stronger effect = lower value 0.98 | locus YJL164C, strain tpk1, stronger effect = lower value 1.02 | locus YJL166W, strain qcr8, stronger effect = lower value 1.01 | locus YJL168C, strain set2, stronger effect = lower value 0.993 | locus YJL187C, strain SWE1 (second series), stronger effect = lower value 1.02 | locus YJR043C, strain POL32, stronger effect = lower value 1.01 | locus YJR066W, strain TOR1, stronger effect = lower value 0.997 | locus YJR075W, strain HOC1, stronger effect = lower value 1.01 and 1 | locus YKL009W, strain mrt4, stronger effect = lower value 0.961 | locus YKL068W, stronger effect = lower value 1 | locus YKL085W, strain MDH1 (second series), stronger effect = lower value 0.973 | locus YKL085W, strain MDH1, stronger effect = lower value 0.973 | locus YKL160W, strain elf1, stronger effect = lower value 1 | locus YKL190W, strain CNB1, stronger effect = lower value 0.997 | locus YKR001C, strain vps1, stronger effect = lower value 0.999 | locus YKR026C, strain gcn3, stronger effect = lower value 0.981 | locus YKR091W, strain srl3, stronger effect = lower value 0.995 | locus YLL001W, strain dnm1, stronger effect = lower value 0.993 | locus YLL026W, stronger effect = lower value 0.994 | locus YLL041C, strain sdh2, stronger effect = lower value 0.987 | locus YLR027C, strain aat2, stronger effect = lower value 0.969 | locus YLR039C, strain RIC1, stronger effect = lower value 0.963 | locus YLR058C, strain SHM2, stronger effect = lower value 1.01 | locus YLR102C, strain apc9, stronger effect = lower value 0.97 | locus YLR113W, strain HOG1, stronger effect = lower value 1.02 | locus YLR221C, strain rsa3, stronger effect = lower value 0.96 | locus YLR258W, strain gsy2, stronger effect = lower value 1.02 | locus YLR262C, strain YPT6 (second series), stronger effect = lower value 1.01 | locus YLR262C, strain YPT6, stronger effect = lower value 0.999 | locus YLR268W, strain sec22, stronger effect = lower value 0.975 | locus YLR320W, strain mms22, stronger effect = lower value 0.963 | locus YLR330W, strain CHS5, stronger effect = lower value 0.984 | locus YLR342W, strain FKS1 (second series), stronger effect = lower value 0.987 | locus YLR342W, strain FKS1, stronger effect = lower value 0.983 | locus YLR357W, strain rsc2, stronger effect = lower value 0.969 | locus YLR370C, strain arc18, stronger effect = lower value 0.998 | locus YLR371W, strain rom2, stronger effect = lower value 0.977 | locus YLR384C, strain iki3, stronger effect = lower value 0.973 | locus YLR418C, strain cdc73, stronger effect = lower value 1.04 | locus YML016C, strain PPZ1, stronger effect = lower value 0.995 | locus YML032C, strain rad52, stronger effect = lower value 0.989 | locus YML120C, strain ndi1, stronger effect = lower value 1.01 | locus YML124C, strain tub3, stronger effect = lower value 1.01 | locus YMR058W, strain fet3, stronger effect = lower value 0.992 | locus YMR078C, strain ctf18, stronger effect = lower value 0.974 | locus YMR125W, strain sto1, stronger effect = lower value 1.01 | locus YMR129W, stronger effect = lower value 0.992 | locus YMR205C, strain PFK2, stronger effect = lower value 1.01 | locus YMR223W, strain ubp8, stronger effect = lower value 1 | locus YMR231W, strain pep5, stronger effect = lower value 0.985 | locus YMR263W, strain SAP30, stronger effect = lower value 1 and 1.01 | locus YMR307W, strain GAS1, stronger effect = lower value 1.12 | locus YNL067W, strain RPL9B, stronger effect = lower value 1.03 | locus YNL071W, strain lat1, stronger effect = lower value 1 | locus YNL153C, strain GIM3, stronger effect = lower value 1.04 and 1.02 | locus YNL175C, strain NOP13, stronger effect = lower value 1 | locus YNL183C, strain NPR1, stronger effect = lower value 1.01 | locus YNL197C, strain WHI3, stronger effect = lower value 0.915 | locus YNL209W, strain ssb2, stronger effect = lower value 1.01 | locus YNL224C, strain SQS1, stronger effect = lower value 1 | locus YNL233W, strain BNI4, stronger effect = lower value 1.02 | locus YNL248C, strain rpa49, stronger effect = lower value 0.965 | locus YNL250W, strain rad50, stronger effect = lower value 0.978 | locus YNL271C, strain bni1, stronger effect = lower value 0.994 | locus YNL298W, strain CLA4, stronger effect = lower value 0.987 | locus YNL307C, strain MCK1, stronger effect = lower value 0.992 | locus YNL322C, strain KRE1 (second series), stronger effect = lower value 1 | locus YNL322C, strain KRE1, stronger effect = lower value 1.01 | locus YNR049C, strain mso1, stronger effect = lower value 0.976 | locus YNR052C, strain pop2, stronger effect = lower value 1.01 | locus YOL006C, strain TOP1, stronger effect = lower value 0.976 | locus YOL012C, strain htz1 1.03 | locus YOL147C, strain pex11, stronger effect = lower value 0.984 | locus YOR001W, strain rrp6, stronger effect = lower value 0.943 | locus YOR061W, strain CKA2, stronger effect = lower value 0.992 | locus YOR069W, strain VPS5, stronger effect = lower value 0.989 | locus YOR070C, strain gyp1, stronger effect = lower value 0.982 | locus YOR080W, strain dia2, stronger effect = lower value 0.987 | locus YOR083W, strain WHI5 (second series), stronger effect = lower value 1.03 | locus YOR083W, strain WHI5, stronger effect = lower value 1.01 | locus YOR106W, strain vam3, stronger effect = lower value 1.01 | locus YOR136W, strain idh2, stronger effect = lower value 0.984 | locus YOR144C, strain elg1, stronger effect = lower value 0.988 | locus YOR184W, strain ser1, stronger effect = lower value 0.97 | locus YOR231W, strain MKK1, stronger effect = lower value 1.05 | locus YOR265W, strain rbl2, stronger effect = lower value 0.992 | locus YOR270C, strain vph1, stronger effect = lower value 0.976 | locus YOR290C, strain snf2, stronger effect = lower value 0.985 | locus YOR316C, strain cot1, stronger effect = lower value 0.98 | locus YPL051W, strain arl3, stronger effect = lower value 0.981 | locus YPL055C, strain LGE1, stronger effect = lower value 1.01 | locus YPL078C, strain atp4, stronger effect = lower value 1.01 | locus YPL106C, strain sse1, stronger effect = lower value 1.01 | locus YPL240C, strain hsp82, stronger effect = lower value 0.992 | locus YPL256C, strain CLN2, stronger effect = lower value 1.03 | locus YPR119W, strain clb2, stronger effect = lower value 0.973 | locus YPR141C, strain kar3, stronger effect = lower value 0.983 | locus YPR163C, strain tif3, stronger effect = lower value 0.983 | locus YPR167C, strain met16, stronger effect = lower value 0.958 | strain wtn01, stronger effect = lower value 0.985

— PubChem BioAssay AID1159580 (chemical genetic matrix, 2015)
